Test results from PubChem BioAssay (NCI).
The panel holds about 83,000 compounds, 20% with a hit somewhere; the sample as a whole holds those more often.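 Step 1: grow cells in 96-well plates. Step 2: add test compound at a single concentration. Step 3: incubate 48 h. Step 4: record percent growth.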 Values without a mark were called inactive. Active and inactive are the calls of the source. Rule for the calls: active = growth percent below 10; inactive = the rest.

Columns and labels:
Assay in all cases: NCI-60 one-dose screen, 48 h (100 = growth as untreated, 0 = no growth, -100 = all killed)
Conditions in all cases: 10 µM unless noted
HCT-15 colon = test system: HCT-15 colon
HT29 colon = test system: HT29 colon
SNB-19 CNS = test system: SNB-19 CNS
U251 CNS = test system: U251 CNS
PC-3 prostate = test system: PC-3 prostate
SK-MEL-5 melanoma = test system: SK-MEL-5 melanoma
UACC-62 melanoma = test system: UACC-62 melanoma
LOX IMVI melanoma = test system: LOX IMVI melanoma
SK-MEL-28 melanoma = test system: SK-MEL-28 melanoma
SNB-75 CNS = test system: SNB-75 CNS

Row | SMILES | growth (HCT-15 colon) | growth (HT29 colon) | growth (SNB-19 CNS) | growth (U251 CNS) | growth (PC-3 prostate) | growth (SK-MEL-5 melanoma) | growth (UACC-62 melanoma) | growth (LOX IMVI melanoma) | growth (SK-MEL-28 melanoma) | growth (SNB-75 CNS)
1 | C=C1CC2(OC1=O)C(=O)Nc1ccccc12 (stereo not given) | 23% | 42.7% | 88.3% | 91.2% | 73.6% | 81.2% | 72.9% | 35.3% | 63.8% | 
2 | Nc1c(C(=O)Nc2ccccc2Cl)sc2nc3c(cc12)CCCCCC3 | 25.8% | 9.39% (active) |  |  | 77.5% | 32.6% |  | 51% | 57.9% | -20.3% (active)
3 | COc1ccc2c(c1)C(=O)/C(=C/c1cccc(OCC(=O)Nc3nc4c(s3)CCCC4)c1)O2 | -15.7% (active) | -74.3% (active) |  | 41.9% |  | -14% (active) | 79.1% | -70.3% (active) | 38.1% | 19%
4 | CCOC(=O)C(C#N)C1CCCCC1 (stereo not given) | 95.9% | 108% |  |  | 80.7% | 103% | 75.6% | 92.4% | 108% | 97.9%
5 | COc1ccc(C/C(C)=C(\c2ccc(Cl)cc2)c2ccc(OCCN3CCCCCC3)cc2)cc1 | 43.1% | 15.7% | 84.6% | 64.5% | 69.2% | 80% | 93.2% | 90% | 91% | 
6 | O=c1c2c3c(sc2n2c(CCl)nnc2n1Cc1ccccc1)CCCC3 | -89.4% (active) | -100% (active) |  | -99.2% (active) |  | -96.1% (active) | -72.8% (active) | -100% (active) | -100% (active) | -61.3% (active)
7 | Cc1cc(Cl)ccc1Nc1nc(C(F)(F)F)ccc1C(=O)N/N=C/c1ccc(F)cc1 | 6.36% (active) | 4.55% (active) |  | 3.86% (active) |  | 5.06% (active) | 15.4% | 0.251% (active) | 34.1% | 42%
8 | COc1ccc(-c2cc(-c3ccc(N(C)C)cc3)nc(NC(=O)c3ccncc3)n2)cc1 | 90.4% | 106% | 90.2% | 98% | 83.5% | 89.2% | 101% | 91.7% | 108% | 
9 | CC1=CC(=O)CC(C)(C)[C@@]1(O)/C=C/[C@@H](C)O | 89.4% | 112% | 97.7% | 90.8% | 101% | 97.4% | 99.7% | 93.7% | 108% | 
10 | CCCCCCCCCC(=O)Oc1ccc(/C(=C(/C)Cc2cccc(OC)c2)c2ccc(OCCN(C)C)cc2)cc1 | 105% | 109% | 109% | 110% | 110% | 107% | 97.8% | 102% | 114% | 
11 | Nc1cccc(-c2nc3sccn3c2-c2ccnc(NCCCNS(=O)(=O)c3ccc(C(F)(F)F)cc3)n2)c1 | 1.79% (active) | 14% | 29.1% | 19.8% | 1.93% (active) | -90.5% (active) | -33.3% (active) | -30.2% (active) | 11.2% | 
12 | COc1ccc(C/C(C)=C(\c2ccc(OCCN3CCCCCC3)cc2)c2ccc(OC(=O)C3CCCCC3)cc2)cc1 | 38.7% | -31.8% (active) | 63.3% | 44.1% | 50.7% | 65.4% | 63.5% | 66.8% | 66.9% | 
13 | C(=N\Nc1nnn(Cc2ccccc2)n1)/c1ccccc1 | 23.1% | 20.1% |  |  | 51.9% | 32% | 41.5% | 48.8% | 45.4% | 75%
14 | OC(c1cccc(C(F)(F)F)c1)c1cnccc1NC1CCCCCC1 (stereo not given) | 8.21% (active) | -6.41% (active) | 69.3% | -2.39% (active) | 22.4% | -68.2% (active) | 55% | -18.7% (active) | -12.9% (active) | 
15 | COc1ccc(C(=O)COc2ccc(/C=C3\Oc4ccc(Cl)cc4C3=O)cc2)cc1 | 103% | 109% |  | 96.7% |  | 78.8% | 83.6% | 92% | 79.9% | 88.8%
16 | O=C(CN1CCN(c2cc3c(cc2F)c(=O)c(C(=O)N/N=C/c2ccccc2)cn3C2CC2)CC1)N/N=C\c1ccccc1 | 53.9% | 73.4% | 74% | 83.7% | 50% | 83% | 71.4% | 72.6% | 88.9% | 
17 | COc1cc(/C=N\NC(=O)CN2CCN(c3cc4c(cc3F)c(=O)c(C(=O)N/N=C/c3ccc(O)c(OC)c3)cn4C3CC3)CC2)ccc1O | 97.2% | 14.1% | 55.5% | 55.3% | 69.7% | 56.8% | 52.9% | 8.64% (active) | 79.8% | 
18 | O=C(COc1cccc(/C=C2/Oc3ccccc3C2=O)c1)Nc1nccs1 | 81.7% | 84.2% |  |  | 14.6% | 78.8% | 82.9% | 65.4% | 124% | 84.8%
19 | CCCCCn1cnc2c(=S)nc[nH]c21 | 107% | 114% |  |  | 98% | 93.5% | 109% | 107% | 106% | 90.2%
20 | COc1cc(/C=C2\CN(C(=O)CCN3CCC(=NO)CC3)C/C(=C\c3cc(OC)c(OC)c(OC)c3)C2=O)cc(OC)c1OC | -54.7% (active) | -70% (active) | -90.1% (active) | -68.6% (active) | -54.3% (active) | -61.2% (active) | -70.7% (active) | -85.2% (active) | -76.7% (active) | 
21 | O=C1/C(=C/c2ccc(Cl)c(Cl)c2)CN(C(=O)CCN2CCC(=NO)CC2)C/C1=C\c1ccc(Cl)c(Cl)c1 | -88.3% (active) | -85.9% (active) | -96% (active) | -93.4% (active) | -71.2% (active) | -93.7% (active) | -92.3% (active) | -90.6% (active) | -92% (active) | 
22 | O=[N+]([O-])c1cccc(-c2nc3sccn3c2-c2ccnc(NCCNS(=O)(=O)c3ccc(C(F)(F)F)cc3)n2)c1 | 26.7% | 40% | 61.4% | 51.4% | 17% | -14% (active) | 13.2% | 30.4% | 58.8% | 
23 | COc1ccc(/C=C2\CN(C(=O)CCN3CCC(=NO)CC3)C/C(=C\c3ccc(OC)cc3)C2=O)cc1 | -12.8% (active) | -48.2% (active) | 8.36% (active) | -46.2% (active) | 12.1% | -55.7% (active) | -70.2% (active) | -91.8% (active) | -30.5% (active) | 
24 | COc1ccc(S(=O)(=O)NCCNc2nccc(-c3c(-c4cccc(N)c4)nc4sccn34)n2)cc1 | 101% | 93.5% | 108% | 104% | 83.6% | 98% | 100% | 98.4% | 117% | 
25 | CSc1nc2sc3c(c2c(=O)n1-c1ccc(C(C)C)cc1)CCC(=O)C3 | -15.9% (active) | 11.4% | 9.58% (active) | -80% (active) | -6.64% (active) | -79.9% (active) | -20.8% (active) | -39.6% (active) | 28.7% | 
26 | O=[N+]([O-])c1cccc(-c2nc3sccn3c2-c2ccnc(NCCCNS(=O)(=O)c3ccc(Br)cc3)n2)c1 | 34.1% | 57.1% | 87.4% | 83.8% | 24.5% | -15.6% (active) | 2.78% (active) | 38.4% | 76.9% | 
27 | C=C1CC2(OC1=O)C(=O)N(CCCCCCCN1C(=O)C3(CC(=C)C(=O)O3)c3ccccc31)c1ccccc12 (stereo not given) | -19.6% (active) | -17.4% (active) | 67.9% | 36.5% | 45.7% | 61.3% | 34.9% | -82.5% (active) | 9.63% (active) | 
28 | C=C1C(=O)O[C@H]2[C@H]1CC/C(Cn1cc(Cc3c[nH]c4ccccc34)nn1)=C\CC[C@@]1(C)O[C@@H]21 | -25.9% (active) | 3.04% (active) | 65.4% | 37.6% | 38.7% | 24.9% | 38% | -76.2% (active) | 20% | 
29 | COc1cc(NC(N)=NCC(C)(C)COc2ccc(C(F)(F)F)cc2)cnc1C#N | 59.9% | 26.9% | 70.6% | 59.9% | 49.3% | 26.9% | 61.7% | 67.1% | 85.5% | 
30 | COc1cc(NCCCCN=C(N)NC(N)=NC(C)C)c2ncccc2c1 | 122% | 53.9% | 55.9% | 50% | 22.9% | 17% | 77% | 46.6% | 86.4% | 
